Shown are actives, neighbours in structure and some others; about 8% of the full set was active somewhere.
Marburg entry inh – inhibitors of Marburg virus binding or cell entry. actives 1.8% (n = 300,000). Marburg virus pseudotyped entry inhibition, cell reporter. Potency, µM (titrated, usually from 37.8 µM), inactives show at the top dose activity change, negative = inhibition, hits mostly inhibitors; calls by dose curve; tested in HEK293 cells; note: potency is the fitted concentration of half-maximal effect; % is set by controls: 0 for no effect and ±100 for the full control effect
HCV inh – inhibitors of hepatitis C virus infection. Huh7.5.1 HCVcc-Cre infection, luciferase reporter, 44 h. Potency, µM (highest dose often 41.8 µM), for the others: at the highest dose activity change, negative = inhibition, hits mostly inhibitors. actives 3.4% (n = 340,000); active = well fitted inhibition curve with a large enough effect; inconclusive = small, poorly fitted or top-dose-only effect, or another doubt; inactive = no such curve, though single readings can be large or run the other way; note: potency is the fitted concentration of half-maximal effect; % is set by controls: 0 for no effect and ±100 for the full control effect
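A cell-based infection assay in which seeded cells (1,000 per well) receive test compound after 4 h, are inoculated with HCVcc-Cre at approximately 0.5 moi, and are incubated 44 h before luminescence detection.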
SARS PLP yeast – blocks SARS-CoV papain-like protease in a yeast assay. S. cerevisiae expressing SARS-CoV PLpro, growth rescue. Potency, µM (doses to about 32.9 µM), inactives show at the top dose activity, positive = growth rescue, hits mostly activators. actives 0.19% (n = 330,000). AID 485353; calls by dose curve; note: potency is the fitted concentration of half-maximal effect; 0% is about no effect; nearly all actives have a fitted effect of over 55% in size
LASV entry inh – inhibitors of Lassa virus binding or cell entry. Lassa virus pseudotype entry inhibition, cell reporter. Potency, µM (series often up to 37.9 µM), inactives show top-dose activity change, negative = inhibition, hits mostly inhibitors. actives 1.2% (n = 300,000). AID 540256; calls by dose curve; tested in HEK293 cells; note: potency is the fitted concentration of half-maximal effect; % is set by controls: 0 for no effect and ±100 for the full control effect; nearly all actives have a fitted effect of over 50% in size
FMDV antiviral – foot and mouth disease virus antiviral activity. AID 1159524. actives 1.2% (n = 410,000). FMDV antiviral cell-based qHTS. Potency, µM (titrated, usually from 57.9 µM), for the others: top-dose activity change, negative = inhibition, usual class: inhibitors; calls by dose curve; tested in HEK293T cells; note: read-out not given here; potency is the fitted concentration of half-maximal effect; % is set by controls: 0 for no effect and ±100 for the full control effect; nearly all actives have a fitted effect of over 45% in size
HCMV inh – inhibitors of human cytomegalovirus. HFF cells, HCMV-luciferase reporter, 72 h; hits give low values. activity change, negative = inhibition, % at 57.5 µM. actives 4.5% (n = 410,000). AID 1259415; in the data active = activity change below about -60%; inconclusive = no clear call, values can overlap the other calls; inactive = above about -39%; note: % is set by controls: 0 for no effect and ±100 for the full control effect
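Two compound doses tested in HFFs infected with HCMV-luciferase, MOI 1 PFU/cell, 72 h at 37C. Lysate luminescence read with OneGlo; data normalized against buffer-only and 10uM Salinomycin inhibitor controls.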
Starred values were filed as active, the others as inactive; ? = inconclusive; . = no result shown; ! = not confirmed by another sample; [ ] = dose if it differs, or a comment.

SMILES	Marburg entry inh	HCV inh	SARS PLP yeast	LASV entry inh	FMDV antiviral	HCMV inh
O=C(Nc1cccc(C(=O)O)c1)Nc1ccccc1Cl	8.91µM*	6.3%	-1.2%	3.98µM*	10µM*	-9.9
C/C(=C\C=C(C#N)C#N)c1cc(C#N)c(N)o1	1.1%[46.1 µM]	-27.5%	-0.1%	2.5%	-22.3%	?
COc1ccc(CNC(=O)C(c2ccc(C)cc2)N(Cc2cccs2)C(=O)c2ccc3c(c2)OCCO3)cc1 (stereo unspecified)	11.6µM*	11.2µM*	0.0%	?	?	?
CSc1cccc(NC(=O)C2CCCN(c3ncnc4c3nc3n4CCCCC3)C2)c1 (stereo unspecified)	.	22.4µM*	-6.0%	.	?	?
CC(O)C(NS(=O)(=O)c1ccc(Cl)cc1)C(=O)OCCOc1ccc(F)cc1 (stereo unspecified)	.	.	.	.	?	2.9
Cc1ccc(SCCNC(=O)c2ccc(C)c(S(=O)(=O)Nc3ccccc3C)c2)cc1	23.1µM*	?	0.4%	10.3µM*	.	-21.2
CCOC(=O)N1CCC(NC(=S)Nc2ccc3nc(N4CCN(CC)CC4)cc(C)c3c2)CC1	.	-23.2%	-0.9%	.	-8.7%	-8.7
Nc1nc(NCc2ccco2)nc(N2CCCCC2)c1[N+](=O)[O-]	10µM*	-4.8%	-9.3%	0.7%	-22.3%	24.2
COc1ccc(N2CCN(C(=O)c3nc(SC)ncc3Cl)CC2)cc1	1.5%[46.1 µM]	.	.	8.3%[46.1 µM]	-18.1%	-17.6
Fc1ccccc1OCc1nc(-c2ccc(-n3cccc3)cc2)no1	?	.	.	24.6%[46.1 µM]	18.3%	-1.3
O=C(c1csc(Nc2ccccc2Cl)n1)N1CCCC1	?	-1.4%	-14.2%	-6.4%	46.0%	-93.2*
COc1cc2ccccc2cc1C(=O)N1CCc2ccccc21	?	8.91µM*	-0.6%	-23.5%	18.4%	-19.1
CCOc1ccc(C(=O)c2cn(CC(=O)Nc3ccc4c(c3)OCO4)c3ccc(OC)cc3c2=O)cc1	-17.8%[46.1 µM]	.	.	0.2%[46.1 µM]	-9.2%	-8.3
COc1ccc(S(=O)(=O)N2CCCC(C(=O)N3CCN(c4ccccc4)CC3)C2)cc1Cl (stereo unspecified)	-22.4%	?	14.5%	?	35.5µM*	-8.6
O=C1CN(C(=O)C2CCCCC2)C(c2ccccc2)c2cc(F)ccc2N1 (stereo unspecified)	20.6%[46.1 µM]	.	.	-3.7%[46.1 µM]	-15.4%	16.4
CN(C)C(=O)c1ccc(Nc2nc(-c3cccs3)nc3ccccc23)cc1	?	2.82µM*	-3.8%	?	-9.1%	?
Cc1ccccc1NS(=O)(=O)c1cc(C(=O)NCCC2=CCCCC2)ccc1C	-45.3%	?	0.5%	?	.	?
O=C(c1cnn(C(=O)c2ccco2)c1)c1ccccc1O	.	5.8%	0.3%	.	-6.1%	-35.4
Brc1ccc(CNc2nc3ccccc3n2CCN2CCCCC2)cc1	4.8%	?	-0.6%	.	?	-0.2
CCCCOc1ccc(C(=O)N/C(=C\c2ccc(Br)cc2)C(=O)NC2CCCCC2)cc1	.	.	.	-20.5%[46.1 µM]	4.8%	-4.5
Nc1ncnc2c1ccn2[C@@H]1O[C@H](CO)[C@@H](O)[C@H]1O	.	35.5µM*	.	.	?	-106.3*
COCCn1c(=NC(=O)c2ccc3c(c2)OCCO3)sc2cc(C(=O)OC)ccc21	.	.	.	?	0.0%	67.2
COCCNC(=O)C1CC(c2ccc(C(F)(F)F)cc2)=NO1 (stereo unspecified)	.	6.9%	.	.	0.0%	-19.7
O=C(NNC1=Nc2ccccc2SC1)c1ccccc1F	?	14.1µM*	0.6%	?	-2.7%	-85.9*
CCCOc1ccc(Cl)cc1/C=C1/C(=O)ON=C1C	-14.7%[46.1 µM]	-0.4%	-0.2%	-4.1%[46.1 µM]	?	8.0
SMILES	Marburg entry inh	HCV inh	SARS PLP yeast	LASV entry inh	FMDV antiviral	HCMV inh
CCOC(=O)N1CCN(C(=O)c2cccc(N3C(=O)NC4CC3(C)Oc3ccc(Cl)cc34)c2)CC1 (stereo unspecified)	-11.3%[46.1 µM]	-14.3%	.	-16.4%[46.1 µM]	?	-71.3*
COc1ccc(C2c3cc4c(cc3OC(N3CCOCC3)C2C)OCO4)c(OC)c1 (stereo unspecified)	?	?	.	6.31µM*	0.0%	?
OC(CNCCC(c1ccccc1)c1ccccc1)COc1ccccc1 (stereo unspecified)	?	12.6µM*	1.6%	?	-2.0%	?
Cc1cccc(Nc2nc(N)c([N+](=O)[O-])c(N3CC(C)CC(C)C3)n2)c1 (stereo unspecified)	?	6.31µM*	4.4%	?	22.4µM*	-62.8*
Cc1ccc(CNC(=O)CCCn2nc(C)n3c(cc4sccc43)c2=O)cc1	7.6%[46.1 µM]	.	.	.	1.8%	-28.1
CCOC(=O)c1ccc2c(c1)sc(=NC(=O)c1ccco1)n2CCOC	?	-11.4%	11.1%	-5.5%	4.8%	-68.1*
O=C(Nc1ccccc1F)c1cnc(N2CCCCC2)c2ccccc12	.	.	.	-27.6%[46.1 µM]	-27.1%	6.5
O=C(Nc1ccc(N2CCCC2)cc1)c1cccc(Cl)c1Cl	-22.4%	?	-8.9%	3.8%	57.5%	-80.3*
COC(=O)c1[nH]c2ccc(C)cc2c1NC(=O)CN1CCCC(C)(C)C1	?	12.6µM*	-5.3%	?	7.3%	?
Cc1ccc2c(c1)Oc1ccc(NC(=O)CCCl)cc1C(=O)N2	.	?	-0.1%	.	-6.1%	-90.5*
CC1(C(=O)NS(=O)(=O)c2ccccc2Cl)CCN1C(=O)Cc1cc(F)ccc1F (stereo unspecified)	.	.	.	.	-7.5%	-3.5
CC(=O)c1ccc(-c2nc3c4ccccc4ccn3c2C(C)=O)o1	1µM*	-4.6%	0.3%	1.26µM*	6.7%	-64.7*
COc1cc(NC(=O)Cn2ccn(-c3cc(C)cc(C)c3)c(=O)c2=O)cc(OC)c1	.	.	.	-0.6%[46.1 µM]	-2.0%	6.4
OCc1cnc(SCc2cccc(F)c2)n1Cc1ccc(F)cc1	.	.	.	17.3%[46.1 µM]	-10.3%	-71.0*
COCCn1c(=O)c(C)nc2cnc(Oc3cccc(Cl)c3)nc21	.	.	.	.	-27.8%	.
O=C(c1ccc2c(c1)N(Cc1cccc(Cl)c1)C(=O)c1ccccc1S2(=O)=O)N1CCCC1	.	.	.	-21.0%[46.1 µM]	-0.9%	?
CCOc1ccccc1NC(=S)NCCc1ccccc1	.	?	-2.3%	.	32.8%	?
COc1ccc(CNC(=O)c2cn(Cc3ccc(OC(C)=O)cc3)c(=O)s2)cc1	.	.	.	.	-8.3%	7.1
COC1=CC(C)C2CC3OC(=O)CC4C(C)=C(OC)C(=O)C([C@]2(C)C1=O)[C@]34C (stereo partly specified)	.	.	.	.	2.6%	.
CCN1CCN(c2csc3ccc(F)cc3c2=O)CC1	.	.	.	27.1%[46.1 µM]	45.0%	16.8
CCCCC(=O)/C=C/n1c(=S)oc2ccccc21	17.8µM*	?	7.3%	13.7%	?	-100.9*
CC1C(=O)N(Cc2cn(CCC3OCCCO3)nn2)CCS(=O)(=O)N1Cc1ccc(-c2ccc(Cl)cc2)cc1 (stereo unspecified)	.	.	.	.	11.2µM*	?

Source: PubChem
